Experimental findings from PMC5540273 (PLoS ONE, 2017) are described below.

The structures appear in SMILES notation.

Among the test systems are STK36; STK39; SYK; SgK110; TAOK1; TAOK2; TAOK3; TBK1; TEC; TESK1; TGFBR1; TGFBR2; TIE1; TLK1; TLK2; TNIK; TNK1; TNK2.
What all share (settings): concentration: 1 μM, replicates: in singlicate; n = 1
In another assay the test system is T1, TAK1.
T1 construct: gene MAP3K7

A further assay has as its system T2, TIE2.
T2 construct: gene TEK
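Also: KINOMEscan kinase panel screen.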

`Nc1ncc(-c2ccc3nccc(-c4ccncc4)c3c2)cc1S(=O)(=O)N1CCCCC1` [GSK1693850]: the “%Inh” value with STK36 is recorded as 0%; in the assay on STK39 it was 0%; in the assay on SYK it was 29%; with SgK110 it was 0%; in the assay on TAK1, 14%; in the assay with TAOK1 it was 3%. Moreover, the “%Inh” value in the assay with TAOK2 stood at 0%; in the assay on TAOK3, 5%; in the assay with TBK1 it was 6%; with TEC it was 0%; in the assay with TESK1, 20%; in the assay with TGFBR1, 0%. For the same compound, the “%Inh” value in the assay on TGFBR2 came out at 0%; with TIE1, 4%; with TIE2 it was 0%; in the assay with TLK1, 37%; with TLK2, 0%; in the assay with TNIK, 10%. For the same compound, the “%Inh” value in the assay with TNK1 was found to be 0%; in the assay with TNK2, 9%.

Take `Cc1nn2c(=O)cc(N3CCO[C@H](C)C3)nc2n1Cc1cccc(Cl)c1Cl` [GSK2373693]: the “%Inh” value stood at 0% with STK36; 5% in the assay with STK39; 19% with SYK; 0% with SgK110; 0% in the assay with TAK1; 0% in the assay on TAOK1. For the same compound, the “%Inh” value came to 0% in the assay on TAOK2; 3% with TAOK3; 0% in the assay with TBK1; 2% in the assay on TEC; 20% in the assay on TESK1; 0% in the assay with TGFBR1. The “%Inh” value in the assay with TGFBR2 is reported as 8%; with TIE1, 15%; in the assay on TIE2 it was 2%; in the assay on TLK1, 0%; in the assay on TLK2, 0%; with TNIK, 0%. Further, the “%Inh” value in the assay with TNK1 came to 0%; with TNK2 it was 10%.

As for `Nc1ncc(-c2cn[nH]c2)c2scc(-c3ccc4c(c3)CCN4C(=O)Cc3ccccc3)c12` [GSK2593067], the “%Inh” value with STK36 is on record as 0%; in the assay on STK39, 0%; with SYK it was 25%; in the assay with SgK110, 0%; in the assay with TAK1 it was 0%; in the assay on TAOK1 it was 0%. Also, the “%Inh” value in the assay on TAOK2 was 0%; in the assay with TAOK3, 0%; in the assay with TBK1 it was 1%; in the assay with TEC it was 4%; in the assay with TESK1, 59%; with TGFBR1, 0%. The “%Inh” value amounted to 0% in the assay with TGFBR2; 97.4% in the assay on TIE1; 83% in the assay on TIE2; 0% in the assay on TLK1; 0% in the assay with TLK2; 69% with TNIK. Besides, the “%Inh” value came out at 45% in the assay on TNK1 and 79% in the assay on TNK2.

Turning to `Cc1ccc(NC(=O)c2cccc(N3CCCCC3)c2)cc1-c1ccc(C(=O)NCC2CC2)cc1` [GSK1917008], the “%Inh” value is listed as 0% with STK36; 0% in the assay with STK39; 20% in the assay with SYK; 0% in the assay on SgK110; 0% with TAK1; 8% in the assay on TAOK1. Further, the “%Inh” value is reported as 0% in the assay on TAOK2; 12% in the assay with TAOK3; 0% with TBK1; 0% with TEC; 0% with TESK1; 24% in the assay with TGFBR1. Besides, the “%Inh” value in the assay on TGFBR2 worked out at 9%; in the assay with TIE1, 1%; in the assay on TIE2 it was 0%; in the assay on TLK1 it was 4%; with TLK2, 0%; in the assay with TNIK, 2%. In addition, the results for the “%Inh” value in the assay with TNK1 and in the assay on TNK2 were 6% and 16%, respectively.

`Nc1cccc(-c2ccc3c(N)n[nH]c3c2)c1` [GSK2193613]: the “%Inh” value was 0% in the assay with STK36; 0% with STK39; 22% in the assay with SYK; 0% in the assay on SgK110; 0% with TAK1; 69% in the assay on TAOK1. For the same compound, the “%Inh” value in the assay on TAOK2 was determined as 4%; in the assay with TAOK3, 29%; in the assay with TBK1, 0%; in the assay on TEC it was 0%; in the assay on TESK1, 29%; in the assay on TGFBR1, 0%. In addition, the “%Inh” value is recorded as 0% in the assay with TGFBR2; 6% in the assay with TIE1; 0% in the assay on TIE2; 3% with TLK1; 0% in the assay on TLK2; 93.2% in the assay on TNIK. Also, the “%Inh” value in the assay with TNK1 is reported as 0%; with TNK2, 13%.

Consider `COc1cc(Nc2nccc(N3CCC(NS(=O)(=O)c4ccc(NC(C)=O)cc4)CC3)n2)cc(OC)c1OC` [GSK1379825], for which the “%Inh” value in the assay with STK36 was determined as 62%; in the assay on STK39, 0%; with SYK, 37%; in the assay on SgK110, 0%; with TAK1 it was 0%; with TAOK1 it was 0%. Further, the “%Inh” value came out at 0% with TAOK2; 0% in the assay with TAOK3; 26% with TBK1; 0% with TEC; 71% with TESK1; 61% with TGFBR1. Moreover, the “%Inh” value with TGFBR2 came out at 0%; in the assay with TIE1, 63%; in the assay with TIE2, 63%; in the assay with TLK1 it was 0%; in the assay on TLK2 it was 0%; with TNIK it was 22%. Also, the “%Inh” value was 6% in the assay on TNK1 and 76% with TNK2.

Take `CCOc1nccc(-c2c(-c3ccc(F)cc3)ncn2C2CCNCC2)n1` [SB-249175]: the “%Inh” value was found to be 24% with STK36; 74% in the assay on STK39; 32% with SYK; 0% in the assay with SgK110; 34% in the assay with TAK1; 100% in the assay with TAOK1. Besides, the “%Inh” value is 0% in the assay on TAOK2; 73% in the assay on TAOK3; 23% in the assay on TBK1; 10% in the assay on TEC; 12% in the assay with TESK1; 19% in the assay with TGFBR1. Moreover, the “%Inh” value in the assay with TGFBR2 was 11%; in the assay on TIE1, 23%; in the assay with TIE2, 19%; in the assay with TLK1, 0%; in the assay on TLK2, 15%; in the assay on TNIK, 49%. Besides, the “%Inh” value in the assay on TNK1 is 21%; in the assay with TNK2 it was 0%.

On to `CC(C)c1nc(-c2ccc(F)c(NS(=O)(=O)c3c(F)cccc3F)c2)c(-c2ccnc(Nc3ccc(N4CCOCC4)nc3)n2)s1` [GSK1804250], for which the “%Inh” value in the assay with STK36 is on record as 100%; with STK39 it was 11%; in the assay with SYK, 46%; in the assay with SgK110, 0%; in the assay on TAK1, 46%; in the assay on TAOK1, 4%. Further, the “%Inh” value was 0% in the assay with TAOK2; 5% in the assay with TAOK3; 6% in the assay with TBK1; 45% with TEC; 96.2% in the assay with TESK1; 90.8% with TGFBR1. For the same compound, the “%Inh” value in the assay with TGFBR2 amounted to 92.9%; in the assay on TIE1, 87%; in the assay on TIE2, 98.9%; in the assay on TLK1, 19%; in the assay on TLK2, 11%; with TNIK, 27%. The “%Inh” value is 100% in the assay with TNK1 and 99.5% with TNK2.
